Data on ten compounds can be found in PubChem BioAssay (EPA / NIEHS).

Values joined by “and” are separate entries in the source; they are usually repeats but may differ in a detail not shown here. Equal entries are not always repeated. Inconclusive results are not listed. Where a structure was tested more than once in an assay, its records may differ in their call. Active and inactive are the calls of the source. Rule for the calls, unless noted: active = hit-call score of the fitted dose curve at least 0.9, where 1 is the maximum; inactive = score below 0.9.

Test [1] is described as follows: ATG_NFI_CIS: Attagene CIS-FACTORIAL HepG2 Assay for human Nuclear Factor I (NFI) (AID 2282989). As to conditions: HepG2 cis-regulatory reporter, NFI response element transcription; actives raise or lower the signal. The gist of the method: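 Transfected HepG2 liver cells, exposed 24 h, supplied total RNA for oligo(dT) reverse transcription and reporter-specific PCR. Labelled, HpaI-cut fragments were sized by capillary electrophoresis; DMSO set the baseline for bidirectional fitting.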

Test [2] has as its target Myc proto-oncogene protein (Homo sapiens) (UniProt P01106). The test is described as follows: ATG_Myc_CIS: Attagene CIS-FACTORIAL HepG2 Assay for human Myelocytomatosis (Myc) Proto-Oncogene Transcription Factor (AID 2282990). The following applies: HepG2, Attagene cis-reporter transcription factor activity; actives raise or lower the signal. The gist of the method: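 DMSO-normalised, bidirectionally fitted reporter mRNA signal. HepG2 cells transfected with cis reporter constructs, treated 24 h; transcripts detected by RT-PCR, 6-FAM primer extension and CE.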

A short description of test [3]: ATG_NRF2_ARE_CIS: Attagene CIS-FACTORIAL HepG2 Assay for human Nuclear Factor Erythroid 2 Related Factor 2 (NFR2) response to Antioxidant Response Elements (ARE) (AID 2282992).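 For AC50: reporter mRNA level measured by RT-PCR and capillary electrophoresis fluorescence.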 The following applies: HepG2 Attagene ARE/NRF2 reporter, transcription factor activity; actives raise or lower the signal. The gist of the method: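 Cis-factorial assay: transfected HepG2 reporter library, 24 h dosing, mRNA readout via RT-PCR/CE; DMSO-referenced bidirectional analysis.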

Test [4] is described as follows: ATG_Oct_MLP_CIS: Attagene CIS-FACTORIAL HepG2 Assay for human Octamer-Binding Transcription Factor (Oct) (AID 2282993). As to conditions: HepG2 Attagene cis-factorial Oct reporter, mRNA; actives raise or lower the signal. The gist of the method:
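Using HepG2 cells bearing transfected cis-reporter constructs, mRNA induction was read after 24 h by fluorescent RT-PCR and capillary electrophoresis, with DMSO defining baseline for gain- or loss-of-signal fits.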

Test [5] concerns the target Cellular tumor antigen p53 (Homo sapiens) (UniProt P04637). In words: ATG_p53_CIS: Attagene CIS-FACTORIAL HepG2 Assay for human p53 Transcription Factor (AID 2282994). As to conditions: HepG2 p53 cis-element reporter, Attagene mRNA; actives raise or lower the signal. The method, boiled down: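 Using HepG2 hepatoma cells carrying cis-acting multiplexed reporters, mRNA induction is detected after a 24 h exposure. Gain- and loss-of-signal responses are fitted relative to DMSO-treated cells.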

Test [6] deals with Nuclear receptor subfamily 1 group I member 2 (Homo sapiens) (UniProt O75469). The test is described as follows: ATG_PXR_TRANS: Attagene TRANS-FACTORIAL HepG2 Assay for human Pregnane X Receptor (PXR) (AID 2283008; active = hit-call score of the fitted dose curve at least 0.9, where 1 is the maximum). The gist of the method:
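Fluorescence intensity of FAM-labelled, HpaI-digested reporter amplicons, separated by capillary electrophoresis, quantifies induction. HepG2 cells with PXR-Gal4 trans-reporter system were exposed 24 h; DMSO defines baseline.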

For test [7], the target named is human RAR-related Orphan Receptor beta (RORb), RORB (gene 6096) (UniProt Q92753). The test is described as follows: ATG_RORb_TRANS: Attagene TRANS-FACTORIAL HepG2 Assay for human RAR-related Orphan Receptor beta (RORb) (AID 2283010; active = hit-call score of the fitted dose curve at least 0.9, where 1 is the maximum). The method, boiled down:
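Readout is reporter-gene mRNA induction, detected as fluorescence after RT-PCR and capillary electrophoresis, fitted for gain of signal against DMSO controls. Transiently transfected HepG2 liver cells carrying GAL4-UAS reporter constructs were treated for 24 hours.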

In test [8] the target is Retinoic acid receptor alpha (Homo sapiens) (UniProt P10276). The test is described as follows: ATG_RARa_TRANS: Attagene TRANS-FACTORIAL HepG2 Assay for human Retinoic Acid Receptor alpha (RARa) (AID 2283005; active = hit-call score of the fitted dose curve at least 0.9, where 1 is the maximum). The method, boiled down:
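HepG2 cells transiently transfected with multiple reporter units expressing chimeric RARα-GAL4 fusion, with GAL4-UAS-driven reporters. After 24 h compound exposure, reporter mRNA induction quantified by RT-PCR and capillary electrophoresis with fluorescent labeling; gain-of-signal fitted relative to DMSO control.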

The target in test [9] is Peroxisome proliferator-activated receptor gamma (Homo sapiens) (UniProt P37231). In words: ATG_PPARg_TRANS: Attagene TRANS-FACTORIAL HepG2 Assay for human Peroxisome Proliferator-activated Receptor-gamma (PPARg) (AID 2283007; active = hit-call score of the fitted dose curve at least 0.9, where 1 is the maximum). The gist of the method: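 Multiplexed reporter transcription units in HepG2, 24 h dosing, reporter transcripts quantified by fluorescent RT-PCR and capillary electrophoresis. Increase over DMSO scored.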

Test [10] deals with human Retinoic Acid Receptor gamma (RARg), RARG (gene 5916) (UniProt P13631). The test is described as follows: ATG_RARg_TRANS: Attagene TRANS-FACTORIAL HepG2 Assay for human Retinoic Acid Receptor gamma (RARg) (AID 2283009; active = hit-call score of the fitted dose curve at least 0.9, where 1 is the maximum). The method, boiled down:
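Transient transfection of HepG2 with multi-reporter constructs, then 24 h chemical treatment. Total RNA isolated, reverse-transcribed, PCR-amplified, fluorescently labelled and resolved by capillary electrophoresis; activity scored as mRNA induction versus DMSO.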

In test [11] the target is human Peroxisome Proliferator-activated Receptor delta (PPARd), PPARD (gene 5467) (UniProt Q03181). In words: ATG_PPARd_TRANS: Attagene TRANS-FACTORIAL HepG2 Assay for human Peroxisome Proliferator-activated Receptor delta (PPARd) (AID 2283002; active = hit-call score of the fitted dose curve at least 0.9, where 1 is the maximum). The method, boiled down:
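Measured quantity: GAL4-UAS reporter transcript induction in HepG2 after 24 h chemical dosing, with NR-Gal4 chimeras supplied by transient transfection. Detection by RT-PCR and capillary electrophoresis; upward fit against DMSO.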

The target of test [12] is human Retinoic Acid Receptor beta (RARb), RARB (gene 5915) (UniProt P10826). The test is described as follows: ATG_RARb_TRANS: Attagene TRANS-FACTORIAL HepG2 Assay for human Retinoic Acid Receptor beta (AID 2283004; active = hit-call score of the fitted dose curve at least 0.9, where 1 is the maximum). The gist of the method: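 Readout is reporter mRNA induction: RNA reverse-transcribed, PCR-amplified, FAM-labelled, HpaI-cut and resolved by capillary electrophoresis. Transiently transfected HepG2 cells carrying exogenous NR–Gal4 chimeras were dosed for 24 h; activity fitted upward relative to DMSO.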

In test [13] the target is human Peroxisome Proliferator-activated Receptor alpha (PPARa), PPARA (gene 5465) (UniProt Q07869). The test is described as follows: ATG_PPARa_TRANS: Attagene TRANS-FACTORIAL HepG2 Assay for human Peroxisome Proliferator-activated Receptor alpha (PPARa) (AID 2283001; active = hit-call score of the fitted dose curve at least 0.9, where 1 is the maximum). The gist of the method:
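Gain-of-signal endpoint: reporter mRNA induction relative to DMSO, detected by fluorescent RT-PCR and capillary electrophoresis. HepG2 cells transiently carried GAL4-UAS-driven reporter units plus NR-Gal4 fusion; exposure lasted 24 h.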

A short description of test [14]: BSK_3C_TissueFactor: BioMAP Diversity Plus: 3C Assay for Tissue Factor Biomarker Activity (AID 2282997). The following applies: BioMAP 3C HUVEC, tissue factor biomarker readout; actives raise or lower the signal. The gist of the method:
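Human vascular primary cells (umbilical vein endothelium) received test chemical; Tissue Factor was determined by ELISA at 24 h, and both gain and loss of signal versus DMSO were fitted.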

The nature of test [15]: BSK_3C_uPAR: BioMAP Diversity Plus: 3C Assay for Urokinase-type plasminogen activator receptor (uPAR) Biomarker Activity (AID 2282998). The following applies: BioMAP 3C HUVEC, uPAR biomarker ELISA; actives raise or lower the signal. The gist of the method: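 In this endothelial cell-based assay, human umbilical vein primary cells were treated with chemicals and harvested at 24 h. uPAR was quantified using ELISA, with gains or losses fitted relative to DMSO controls.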

Test [16] in a line: BSK_4H_Eotaxin3: BioMAP Diversity Plus: 4H Assay for Eotaxin 3 Biomarker Activity (AID 2283000).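 Note: CCL26 protein level quantified by ELISA in parallel with SRB cytotoxicity check.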 As to conditions: primary human endothelial cells (HUVEC); actives raise or lower the signal. The method, boiled down:
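Readout is Eotaxin-3 (CCL26) level by ELISA in primary human umbilical vein endothelial cells harvested 24 h after chemical exposure; activity fitted in both directions against DMSO control.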

Read-out in test [17]: Intercellular Adhesion Molecule 1 (ICAM1), ICAM1 (gene 3383)
In words: BSK_3C_ICAM1: BioMAP Diversity Plus: 3C Assay for Intercellular Adhesion Molecule 1 (ICAM1) Biomarker Activity (AID 2283003). As to conditions: primary human endothelial cells (HUVEC); actives raise or lower the signal. The method, boiled down:
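ICAM-1 levels measured by ELISA after HUVEC cultures in the 3C system had been dosed for 24 h. Gain or loss of signal relative to DMSO was fitted in both directions.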

Test [18] in a line: BSK_3C_Proliferation: Cell Proliferation Assessment in the BioMAP Diversity Plus: 3C Assay (AID 2283006). The following applies: primary human endothelial cells (HUVEC). The gist of the method:
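Read-out is total protein by SRB absorbance at 560 nm, taken as a proxy for relative cell number. Primary human umbilical vein endothelium cultured below confluence was dosed for 48 h, TCA-fixed and SRB-stained; curves were fitted bidirectionally versus DMSO.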

Sequence of Nuclear receptor subfamily 1 group I member 2 (Homo sapiens) (O75469 whole entry, looked up, the tested form may be a part): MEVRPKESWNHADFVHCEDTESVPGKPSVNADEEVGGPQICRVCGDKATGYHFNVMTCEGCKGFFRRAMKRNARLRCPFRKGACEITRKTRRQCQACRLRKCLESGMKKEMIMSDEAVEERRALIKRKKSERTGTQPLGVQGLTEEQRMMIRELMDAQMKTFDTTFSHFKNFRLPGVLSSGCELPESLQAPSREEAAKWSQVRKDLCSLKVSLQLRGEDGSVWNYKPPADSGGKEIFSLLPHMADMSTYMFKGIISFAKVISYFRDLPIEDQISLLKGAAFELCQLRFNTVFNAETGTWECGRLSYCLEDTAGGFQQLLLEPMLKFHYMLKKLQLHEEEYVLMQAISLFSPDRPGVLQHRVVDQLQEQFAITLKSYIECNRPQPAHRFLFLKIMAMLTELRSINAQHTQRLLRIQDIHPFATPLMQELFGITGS
Sequence of human Peroxisome Proliferator-activated Receptor delta (PPARd), PPARD (gene 5467) (Q03181 whole entry, looked up, the tested form may be a part): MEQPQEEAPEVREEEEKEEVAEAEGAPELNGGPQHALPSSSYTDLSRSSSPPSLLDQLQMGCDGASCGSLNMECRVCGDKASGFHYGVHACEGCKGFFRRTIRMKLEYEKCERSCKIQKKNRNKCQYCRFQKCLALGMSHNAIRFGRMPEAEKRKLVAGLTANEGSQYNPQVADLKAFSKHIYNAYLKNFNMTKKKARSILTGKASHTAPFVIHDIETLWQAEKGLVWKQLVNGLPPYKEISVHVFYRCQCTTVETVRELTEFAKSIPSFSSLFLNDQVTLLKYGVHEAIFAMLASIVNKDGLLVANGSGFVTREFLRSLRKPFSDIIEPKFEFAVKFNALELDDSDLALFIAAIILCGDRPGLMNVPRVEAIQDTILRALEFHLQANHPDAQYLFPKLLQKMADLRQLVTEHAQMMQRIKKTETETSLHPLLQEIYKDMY
Sequence of human Retinoic Acid Receptor gamma (RARg), RARG (gene 5916) (P13631 whole entry, looked up): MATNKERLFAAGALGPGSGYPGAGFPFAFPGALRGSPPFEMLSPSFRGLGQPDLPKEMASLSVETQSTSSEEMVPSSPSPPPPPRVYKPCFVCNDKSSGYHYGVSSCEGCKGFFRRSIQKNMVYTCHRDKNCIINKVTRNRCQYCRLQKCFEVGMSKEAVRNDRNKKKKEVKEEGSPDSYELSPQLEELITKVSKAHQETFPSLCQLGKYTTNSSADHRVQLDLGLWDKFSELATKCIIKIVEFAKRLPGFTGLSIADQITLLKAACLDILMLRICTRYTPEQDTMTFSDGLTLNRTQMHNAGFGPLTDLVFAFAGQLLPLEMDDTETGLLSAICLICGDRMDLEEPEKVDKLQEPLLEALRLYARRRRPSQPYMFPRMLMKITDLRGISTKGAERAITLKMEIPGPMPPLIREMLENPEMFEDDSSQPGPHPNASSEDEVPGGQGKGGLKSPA
Sequence of Retinoic acid receptor alpha (Homo sapiens) (P10276 whole entry, looked up, the tested form may be a part): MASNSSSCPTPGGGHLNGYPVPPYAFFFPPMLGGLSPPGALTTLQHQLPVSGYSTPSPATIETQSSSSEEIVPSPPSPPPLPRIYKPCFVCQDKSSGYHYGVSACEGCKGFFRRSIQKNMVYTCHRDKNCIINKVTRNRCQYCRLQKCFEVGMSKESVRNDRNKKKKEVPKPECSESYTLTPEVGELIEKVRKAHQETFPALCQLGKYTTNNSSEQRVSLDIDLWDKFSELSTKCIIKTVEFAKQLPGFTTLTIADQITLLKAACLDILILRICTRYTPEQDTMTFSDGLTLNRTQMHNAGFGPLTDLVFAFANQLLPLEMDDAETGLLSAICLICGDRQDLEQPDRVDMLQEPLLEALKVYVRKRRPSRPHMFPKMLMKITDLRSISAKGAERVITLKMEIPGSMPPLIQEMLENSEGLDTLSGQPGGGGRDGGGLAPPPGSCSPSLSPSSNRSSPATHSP
Sequence of Cellular tumor antigen p53 (Homo sapiens) (P04637 whole entry, looked up): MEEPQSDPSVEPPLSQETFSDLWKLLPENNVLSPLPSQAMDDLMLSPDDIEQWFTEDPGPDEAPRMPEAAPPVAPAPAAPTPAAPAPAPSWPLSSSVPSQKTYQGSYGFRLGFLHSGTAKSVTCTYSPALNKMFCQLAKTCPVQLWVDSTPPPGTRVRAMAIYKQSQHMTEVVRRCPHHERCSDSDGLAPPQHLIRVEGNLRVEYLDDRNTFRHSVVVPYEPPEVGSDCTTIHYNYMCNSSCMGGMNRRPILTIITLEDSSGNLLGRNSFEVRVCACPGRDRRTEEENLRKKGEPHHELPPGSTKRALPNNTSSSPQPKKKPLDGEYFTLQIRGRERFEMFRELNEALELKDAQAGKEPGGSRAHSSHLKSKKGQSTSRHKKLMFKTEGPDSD
Sequence of human Peroxisome Proliferator-activated Receptor alpha (PPARa), PPARA (gene 5465) (Q07869 whole entry, looked up, the tested form may be a part): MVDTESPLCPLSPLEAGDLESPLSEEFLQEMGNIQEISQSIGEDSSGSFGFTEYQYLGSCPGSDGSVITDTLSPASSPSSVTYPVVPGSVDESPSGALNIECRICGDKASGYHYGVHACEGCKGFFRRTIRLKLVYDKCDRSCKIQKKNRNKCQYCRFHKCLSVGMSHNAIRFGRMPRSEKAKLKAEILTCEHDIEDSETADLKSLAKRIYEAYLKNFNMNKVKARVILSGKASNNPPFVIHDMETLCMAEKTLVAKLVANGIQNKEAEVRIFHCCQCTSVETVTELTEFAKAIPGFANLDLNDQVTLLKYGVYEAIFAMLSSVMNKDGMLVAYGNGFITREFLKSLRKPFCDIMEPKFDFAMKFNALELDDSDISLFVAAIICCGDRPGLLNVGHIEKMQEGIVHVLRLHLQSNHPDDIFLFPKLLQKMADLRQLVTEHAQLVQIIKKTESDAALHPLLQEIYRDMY
Sequence of Myc proto-oncogene protein (Homo sapiens) (P01106 whole entry, looked up): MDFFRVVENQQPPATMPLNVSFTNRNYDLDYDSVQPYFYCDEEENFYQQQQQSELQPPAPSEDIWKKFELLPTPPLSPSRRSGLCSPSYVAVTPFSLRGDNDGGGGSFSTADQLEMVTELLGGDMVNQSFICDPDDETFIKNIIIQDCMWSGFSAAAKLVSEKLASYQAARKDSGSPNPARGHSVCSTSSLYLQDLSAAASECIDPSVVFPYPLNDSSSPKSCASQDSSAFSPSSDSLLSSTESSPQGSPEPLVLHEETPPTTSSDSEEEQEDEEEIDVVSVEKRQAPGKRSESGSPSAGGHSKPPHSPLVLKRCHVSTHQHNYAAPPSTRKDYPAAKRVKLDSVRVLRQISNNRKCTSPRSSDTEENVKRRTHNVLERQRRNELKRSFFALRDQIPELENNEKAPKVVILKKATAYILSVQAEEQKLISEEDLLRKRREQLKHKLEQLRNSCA
Sequence of human RAR-related Orphan Receptor beta (RORb), RORB (gene 6096) (Q92753 whole entry, looked up, the tested form may be a part): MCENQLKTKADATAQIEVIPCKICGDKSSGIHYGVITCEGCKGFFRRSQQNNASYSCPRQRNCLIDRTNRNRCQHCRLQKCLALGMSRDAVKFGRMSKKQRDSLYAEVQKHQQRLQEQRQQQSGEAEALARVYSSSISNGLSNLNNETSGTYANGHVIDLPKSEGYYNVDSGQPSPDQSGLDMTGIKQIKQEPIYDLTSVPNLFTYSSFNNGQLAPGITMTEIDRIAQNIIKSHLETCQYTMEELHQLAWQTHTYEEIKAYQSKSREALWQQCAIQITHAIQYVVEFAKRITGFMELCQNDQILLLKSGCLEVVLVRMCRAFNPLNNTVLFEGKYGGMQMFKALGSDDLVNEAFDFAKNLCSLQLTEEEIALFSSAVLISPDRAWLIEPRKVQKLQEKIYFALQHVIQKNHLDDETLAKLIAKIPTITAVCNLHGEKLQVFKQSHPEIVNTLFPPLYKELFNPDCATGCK
Sequence of Peroxisome proliferator-activated receptor gamma (Homo sapiens) (P37231 whole entry, looked up): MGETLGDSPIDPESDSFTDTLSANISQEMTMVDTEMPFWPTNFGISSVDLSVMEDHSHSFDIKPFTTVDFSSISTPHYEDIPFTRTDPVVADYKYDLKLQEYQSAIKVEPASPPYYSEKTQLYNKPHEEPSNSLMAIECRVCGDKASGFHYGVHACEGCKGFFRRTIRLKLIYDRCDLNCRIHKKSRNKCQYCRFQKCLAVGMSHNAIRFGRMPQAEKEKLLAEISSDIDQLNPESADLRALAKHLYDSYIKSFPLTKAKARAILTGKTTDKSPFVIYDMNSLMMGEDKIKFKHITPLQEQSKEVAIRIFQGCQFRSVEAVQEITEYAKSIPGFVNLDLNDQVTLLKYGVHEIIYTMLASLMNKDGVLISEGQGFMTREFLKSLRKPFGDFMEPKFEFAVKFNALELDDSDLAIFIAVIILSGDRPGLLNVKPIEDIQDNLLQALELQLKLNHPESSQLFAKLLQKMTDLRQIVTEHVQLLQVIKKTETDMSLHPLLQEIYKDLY
Sequence of human Retinoic Acid Receptor beta (RARb), RARB (gene 5915) (P10826 whole entry, looked up, the tested form may be a part): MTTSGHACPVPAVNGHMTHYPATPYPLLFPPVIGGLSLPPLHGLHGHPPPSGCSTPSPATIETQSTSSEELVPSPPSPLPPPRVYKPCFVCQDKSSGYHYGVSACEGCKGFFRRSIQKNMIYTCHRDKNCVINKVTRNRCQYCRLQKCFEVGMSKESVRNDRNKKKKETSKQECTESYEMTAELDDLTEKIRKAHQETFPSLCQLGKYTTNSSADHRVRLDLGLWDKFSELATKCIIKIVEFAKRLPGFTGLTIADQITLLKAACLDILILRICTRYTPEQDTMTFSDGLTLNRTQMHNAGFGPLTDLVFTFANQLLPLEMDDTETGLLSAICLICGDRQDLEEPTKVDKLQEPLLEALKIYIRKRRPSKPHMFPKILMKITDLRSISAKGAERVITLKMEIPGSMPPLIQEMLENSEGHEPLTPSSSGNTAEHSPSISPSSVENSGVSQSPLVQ

Consider `O=C1OC(=O)c2cc(-c3ccc4c(c3)C(=O)OC4=O)ccc21`, for which the call in test [1], in test [2], in [3], in test [4], in test [5] and in test [6] was inactive. The compound was classed as inactive in test [7].

For `FC(F)(F)C(F)(F)C(F)(F)Br`, the call in test [1], in test [2], in test [3], in [4], in test [8] and in [9] was inactive. The outcome in test [6] and in test [10] was inactive.

`FC(F)(F)C1(F)C(F)(F)C(F)(F)C(F)(F)C1(F)F`: the call in [1], in [2], in test [3], in test [4], in [11] and in test [12] was inactive. Moreover, the result in test [8], in test [9], in test [10] and in test [7] was inactive.

Regarding `FCOC(C(F)(F)F)C(F)(F)F`, the result in test [1], in test [2], in test [3], in [4], in test [11] and in [10] was inactive. Further, the result in test [7] was inactive.

Turning to `COC(=O)C(F)(F)C(F)(F)C(F)(F)F`, the compound was classed as inactive in test [1], in test [2], in test [3], in test [4], in [5] and in test [13]. In addition, the compound was classed as inactive in test [11] and in test [9].

As usually defined, the AC50 is the concentration giving half of the maximal activity seen. As for `c1cnc2c(c1)ccc1cccnc12`, the outcome in test [1], in [2], in test [3], in test [4], in [11] and in [12] was inactive. The outcome in test [8], in test [9], in test [6], in [10] and in [7] was inactive. Further, the AC50 is 3.04 µM (active) in test [3]; 155 µM (active) in [4]; 6.68 µM (active) and 6 µM (active) in test [5]; 26.4 µM (active) in test [6].

As for `CCCCCCc1ccc(N)cc1`, the compound was classed as inactive in test [1], in test [2], in test [4], in test [11], in test [9] and in [6]. Also, the values for the half-maximal activity concentration (AC50) in test [3] and in test [5] were 2.51 µM (active) and 6.32 µM (active), respectively.

Regarding `O=C(OC(=O)C(F)(F)C(F)(F)F)C(F)(F)C(F)(F)F`, the result in test [1], in [2], in test [3], in test [4], in test [5] and in [11] was inactive. The compound was classed as inactive in test [8], in test [9], in test [6] and in test [10].

With `CCN(CC)CC`, the outcome in [1], in [2], in test [3], in test [4], in [5] and in test [13] was inactive. Also, the compound was called inactive in [11], in test [6] and in test [10].

`COCN(COC)c1nc(N(COC)COC)nc(N(COC)COC)n1`: the compound was called inactive in [1], in [2], in [3], in test [4], in [5] and in [14]. The result in test [15], in test [16], in test [13], in test [11], in test [17] and in test [18] was inactive. The outcome in test [6] and in [10] was inactive.
